High-throughput results: PubChem, National Center for Advancing Translational Sciences (NCATS)
HEK cytotox = kills HEK 293 cells. actives 6.6% (n = 94,000). Potency, µM (doses to about 115 µM), for the others: at the highest dose activity change, negative = cytotoxicity, actives largely listed as inhibitors. HEK 293 viability, ATP luminescence (CellTiter-Glo), 48-72 h; also: % is scaled to controls: 0 for no effect and ±100 for the full control effect; nearly all actives have a fitted effect of over 60% in size
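qHTS cytotoxicity; HEK 293, 250 cells/well; compound pinned; 48 or 72 hr, 37 degree Celsius, 5% CO2, 95% humidity; CellTiter-Glo, 10 min RT; luminescence (ATP).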
FLuc inh = blocks purified firefly luciferase enzyme activity; P08659; purified P. pyralis luciferase, luminescence, biochemical; AID 1347043; Potency, µM (doses to about 115 µM), actives largely listed as inhibitors; actives 2.5% (n = 76,000); also: % is scaled to controls: 0 for no effect and ±100 for the full control effect; nearly all actives have a fitted effect of over 65% in size
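Luminescence read by CCD imager after adding enzyme (10nM final) to wells holding compound, titrated in qHTS. Substrates 10uM each D-luciferin and ATP; buffer 50mM Tris acetate pH 7.5, 10mM Mg acetate, Tween-20, BSA.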
NPR1 antag = blocks ANP-stimulated signaling of human Npr1 receptor; P16066; HEK293 hNpr1 GloSensor cGMP, ANP-stimulated luminescence; Potency, µM (titrated, usually from 46.3 µM), inactives show at the highest dose activity change, negative = inhibition, usual class: inhibitors; actives 1.6% (n = 76,000); AID 1347048; calls by dose curve; also: % is scaled to controls: 0 for no effect and ±100 for the full control effect; nearly all actives have a fitted effect of over 60% in size
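HEK293 cells stably expressing human Npr1 and cGMP GloSensor pGS-40F, loaded 2 h with 2% GloSensor reagent, given compound 30 min at room temperature. Luminescence read before and 20 min after 0.1 nM hNppA.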
NIH3T3 tox = kills NIH 3T3 cells; NIH 3T3 viability, CellTiter-Glo ATP luminescence, 48-72 h; Potency, µM (highest dose often 96.7 µM), for inactives: at the highest dose activity change, negative = cytotoxicity, hits mostly inhibitors; actives 4.3% (n = 94,000); AID 1345082; also: % is scaled to controls: 0 for no effect and ±100 for the full control effect; nearly all actives have a fitted effect of over 55% in size
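Cells were seeded at 400 per well, treated with pin-transferred compound, and kept 48 or 72 hr at 37 °C before CellTiter-Glo addition and luminescence imaging of cellular ATP.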
NPR1 antag cnf = confirmation of human Npr1 natriuretic peptide receptor antagonists | shares compounds with NPR1 antag | HEK293 hNpr1 cGMP GloSensor luminescence, ANP-stimulated | Potency, µM (top dose mostly 57.6 µM), for inactives: top-dose activity change, negative = inhibition, hits mostly inhibitors | actives 76% (n = 1,400) | AID 1347044; calls by dose curve; also: nearly all actives have a fitted effect of over 70% in size
NPR2 antag = selectivity test of Npr1 antagonists against human Npr2 | shares compounds with NPR1 antag | HEK293 hNpr2 GloSensor cGMP luminescence, CNP-stimulated | Potency, µM (doses to about 57.6 µM), without a hit: top-dose activity change, negative = inhibition, most hits filed as inhibitors | actives 67% (n = 1,400); calls by dose curve; also: nearly all actives have a fitted effect of over 70% in size
Target sequence (P20594 whole entry, looked up): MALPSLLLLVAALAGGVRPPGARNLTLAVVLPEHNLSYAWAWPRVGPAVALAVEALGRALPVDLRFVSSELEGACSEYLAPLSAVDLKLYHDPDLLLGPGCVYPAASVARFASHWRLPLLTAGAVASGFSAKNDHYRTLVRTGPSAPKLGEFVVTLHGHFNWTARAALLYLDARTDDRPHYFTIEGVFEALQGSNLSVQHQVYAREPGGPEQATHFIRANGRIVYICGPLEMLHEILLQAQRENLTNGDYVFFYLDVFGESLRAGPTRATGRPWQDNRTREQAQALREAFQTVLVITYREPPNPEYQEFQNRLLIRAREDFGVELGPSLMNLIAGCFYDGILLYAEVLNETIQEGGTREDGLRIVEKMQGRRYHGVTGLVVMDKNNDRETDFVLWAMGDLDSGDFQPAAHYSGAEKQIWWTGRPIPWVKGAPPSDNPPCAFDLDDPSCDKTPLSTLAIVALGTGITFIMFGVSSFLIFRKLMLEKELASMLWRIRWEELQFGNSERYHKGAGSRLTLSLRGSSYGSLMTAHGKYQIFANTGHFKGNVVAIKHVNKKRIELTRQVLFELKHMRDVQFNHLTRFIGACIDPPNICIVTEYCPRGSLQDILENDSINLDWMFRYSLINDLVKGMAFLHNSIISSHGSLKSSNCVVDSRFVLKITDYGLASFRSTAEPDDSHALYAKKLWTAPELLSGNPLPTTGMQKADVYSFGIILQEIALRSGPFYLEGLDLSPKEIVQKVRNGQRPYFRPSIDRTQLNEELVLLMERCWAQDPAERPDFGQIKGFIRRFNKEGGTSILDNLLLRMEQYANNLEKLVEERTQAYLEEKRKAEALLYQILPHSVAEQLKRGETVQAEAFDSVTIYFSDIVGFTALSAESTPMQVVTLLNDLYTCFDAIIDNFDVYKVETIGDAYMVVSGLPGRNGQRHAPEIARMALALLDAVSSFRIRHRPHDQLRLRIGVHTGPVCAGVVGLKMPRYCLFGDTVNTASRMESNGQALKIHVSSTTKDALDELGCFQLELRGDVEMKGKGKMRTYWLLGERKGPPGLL
FLuc inh counter = inhibits firefly luciferase, false Npr1 antagonist flag; purified FLuc enzyme, luminescence, Km substrate; shares compounds with NPR1 antag; actives 0.7% (n = 1,400); Potency, µM (series often up to 57.6 µM), for the others: top-dose activity change, negative = inhibition, usual class: inhibitors; AID 1347047; also: 0% is about no effect
GloSensor ctrl = control cell line activity, Npr1 antagonist counter-screen; shares compounds with NPR1 antag; HEK293 GloSensor cGMP, SNP-stimulated, luminescence; Potency, µM (series often up to 57.6 µM), for the others: at the highest dose activity change, negative = inhibition, usual class: inhibitors; actives 69% (n = 1,400); AID 1347051; calls by dose curve; also: % is scaled to controls: 0 for no effect and ±100 for the full control effect; nearly all actives have a fitted effect of over 70% in size
* marks the source's active call; other numbers are inactive results; i = inactive; ? = inconclusive; nt = not tested or not shown; [ ] = remark or other dose. Rows were chosen to be rich in hits. Some 11% of all compounds tested hit in one or more screens of this group. Unless noted, calls follow the shape of the dose curve; as a rule, active = well fitted curve in the direction sought with a large enough effect; inconclusive = small, poorly fitted or top-dose-only effect, or another doubt; inactive = no such curve, though single readings can be large; an effect the other way counts as inactive or inconclusive. Potency is read from the fitted curve at half-maximal effect.

SMILES | HEK cytotox | FLuc inh | NPR1 antag | NIH3T3 tox | NPR1 antag cnf | NPR2 antag | FLuc inh counter | GloSensor ctrl
O=C(Nc1ccc(Cl)cc1)c1nc2c(o1)CCN(Cc1cccc(F)c1F)CC2 | 32µM* | i | 3.5µM* | ? | 6.3µM* | 9.9µM* | -6%[86.2 µM] | 7µM*
O=C(NCc1ccc(F)cc1F)c1cc2n(n1)CC(c1ccc3c(c1)OCO3)OC2 (stereo unspecified) | ? | i | -23% | ? | nt | nt | nt | nt
CNC(=O)c1cc(C2CC2)nc2c1c(C1CCN(C(=O)c3ccccc3F)C1)nn2C (stereo unspecified) | -25% | nt | nt | -15% | nt | nt | nt | nt
COc1nccc(N2CCC(CC(=O)NCc3ccc(F)c(Cl)c3)CC2)n1 | ? | i | 11µM* | ? | 24µM* | 22µM* | 3% | 24µM*
COCCn1c(C)cnc1CCNS(=O)(=O)c1cccc(OC)c1 | -14% | i | -14% | -14% | nt | nt | nt | nt
COCCN1CCOc2nc(-c3cc4ccccc4o3)ncc2C1=O | ? | i | 13µM* | ? | 9.9µM* | 9.9µM* | 0.5µM* | 7.9µM*
CNC(=O)CCn1ncc2cc(OCc3ccccc3-c3cnn(C)c3)ccc21 | ? | i | 1%[70.6 µM] | ? | nt | nt | nt | nt
O=C(c1ccc(F)cc1Cl)N1CCN(c2cc(-c3ccc(F)cc3)[nH]n2)CC1 | ? | i | 11µM* | ? | 17µM* | 19µM* | -1% | 15µM*
CCc1cccc(NC(=O)Cn2c(N(C)Cc3ccccc3)nc(C)cc2=O)c1 | ? | i | 8.9µM* | ? | 11µM* | 12µM* | 0% | 9.7µM*
O=C1COc2ccc(-c3ccc4c(c3)OCO4)nc2CN1Cc1ccc(F)cc1 | 56µM* | i | ? | ? | ? | 35µM* | 6%[86.2 µM] | ?
CCOc1ccccc1C1NC(=O)N(CC(=O)Nc2ccc(OC)c(Cl)c2)C2=C1C(=O)OC2 (stereo unspecified) | -19% | ? | -28% | ? | nt | nt | nt | nt
COCC(=O)NCCNC(=O)c1ccc(-c2cccc(OC)c2)cc1 | ? | nt | nt | -35%[138 µM] | nt | nt | nt | nt
CC(=O)c1ccc(N2CCN(C(=O)c3cc4n(n3)CC(c3ccc(Cl)cc3)OC4)CC2)cc1 (stereo unspecified) | ? | i | 11µM* | ? | 22µM* | 24µM* | -2% | 24µM*
CC(C)Cc1cc(CNc2nccc(-c3cc(C(=O)O)ccn3)n2)no1 | -3% | ? | 0% | -1% | nt | nt | nt | nt
CN1CC(=O)N(C2CCNC2)Cc2c1ncnc2N1CCC(c2ccccc2)CC1 (stereo unspecified) | 2% | nt | nt | 3% | nt | nt | nt | nt
COc1ccc(F)cc1Nc1cnc2ccc(N(C)Cc3cccnc3)nn12 | 35µM* | i | 7.9µM* | ? | 25µM* | 25µM* | -5%[86.2 µM] | 18µM*
C=CCn1c(-c2ccccc2Cl)cn2cc(C(=O)N3CCCC(O)C3)nc2c1=O (stereo unspecified) | 1% | i | 3% | 2% | nt | nt | nt | nt
O=C(Cc1ccccc1Cl)NC1CCN(c2cc(C(F)(F)F)ncn2)CC1 | ? | i | 11µM* | -41% | 19µM* | 15µM* | -1% | 15µM*
CC1(C)[C@H](Cc2cc(-c3ccc(F)cc3)on2)C[C@@H]1NS(C)(=O)=O | 71µM* | ? | ? | ? | 40µM* | 40µM* | -11%[86.2 µM] | 35µM*
COc1ccc(C(=O)N2CCN(c3cc(-c4ccc(Cl)cc4)[nH]n3)CC2)cc1 | 35µM* | i | 8.9µM* | 7.1µM* | 15µM* | 17µM* | -1% | 11µM*
OC1CC(c2cc(N3CCN(c4nsc5ccccc45)CC3)ncn2)C1 (stereo unspecified) | 11µM* | i | 1.6µM* | 18µM* | 2.7µM* | 3.1µM* | -13% | 2.4µM*
CN(C)[C@@H]1[C@@H](NC(=O)CCc2nc3ccccc3[nH]c2=O)[C@H]2CCO[C@H]21 | i | i | 5% | i | nt | nt | nt | nt
O=C(NC1CCN(Cc2ccccc2)CC1)c1c(OCC2CC2)cc(=O)n2c1CCCCC2 | -1% | i | 2% | -4% | nt | nt | nt | nt
Cc1nn(-c2ccccn2)c(C)c1[C@@H]1C=C[C@@H](NC(=O)NCc2ccccc2)C1 | ? | ? | -26%[70.6 µM] | ? | nt | nt | nt | nt
O=C(Nc1ccc(F)cc1)c1ccc2nc(-c3ccnc(Cl)c3)oc2c1 | -9%[172 µM] | nt | nt | ? | nt | nt | nt | nt
SMILES | HEK cytotox | FLuc inh | NPR1 antag | NIH3T3 tox | NPR1 antag cnf | NPR2 antag | FLuc inh counter | GloSensor ctrl
O=C(c1ccc2c(c1)OCO2)N1CCN(c2cc(-c3ccc(Cl)cc3)[nH]n2)CC1 | ? | i | ? | ? | 24µM* | ? | -11% | 24µM*
COc1ccc(N2CCN(c3nc(C(=O)NCC4CCCCC4)cs3)CC2)cc1 | -26% | i | -15% | -10% | nt | nt | nt | nt
O=C(CNC(=O)c1ccc(-c2cccc(C(F)(F)F)c2)cc1)NCc1cccc(Cl)c1 | ? | nt | nt | -12% | nt | nt | nt | nt
Cc1ccc(C2Cn3nnc(-c4nc(C5CCCCC5)no4)c3CO2)c(C)c1 (stereo unspecified) | ? | i | ? | -30% | 14µM* | 14µM* | -1% | 1%
O=C(c1ccc(F)cc1F)N1CCC(Cc2nc(-c3cnccn3)no2)CC1 | -6% | i | -2% | -9% | nt | nt | nt | nt
COCCCNC(=O)CCN(CCC(C)C)C(=O)c1cc(C)oc1C | ? | i | -3% | -7% | nt | nt | nt | nt
O=C(O)c1ccc(CN2C[C@H](O)C[C@H]2c2nc(-c3cccc([N+](=O)[O-])c3)no2)cc1 | i | ? | 10%[70.6 µM] | -8%[174 µM] | nt | nt | nt | nt
COc1cccc(-c2noc(CC3CCN(C(=O)c4ccc(C)cc4C)CC3)n2)c1 | 35µM* | i | 11µM* | ? | 11µM* | 11µM* | 0% | 9.7µM*
COCc1noc([C@@H]2CN(C(=O)c3cccc(Cl)c3)C[C@H]2CO)n1 | i | i | 9% | -2% | nt | nt | nt | nt
